Test [1] is described as follows: viability loss with induced miR-34 in A549 – imaging, A549 dox-inducible miR-34, nuclei and caspase counts, primary screen (AID 1347080). The conditions noted are these: A549 miR-34 inducible, Hoechst nuclei count, 48 h.
A short description of test [2]: compounds altering circadian rhythm period length – cell-based, LOPAC library, luminescence reporter (AID 2774; call rule not given here;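 further: values are relative to mean of DMSO wells on each plate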). The conditions noted are these: circadian reporter cells, at 7 µM, actives lie on both sides.
The nature of test [3]: compounds altering viability of human ES cells (AID 493140; call rule not given here;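 further: cells exposed to compounds for four days before counting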). The conditions noted are these: human embryonic stem cell survival screen; stronger effect = higher value.
In test [4] the test system is Hepatitis C virus NS3 helicase. The test can be described thus: blockers of NS3h binding to ssDNA – biochemical, fluorescence polarization, LOPAC1280 library, primary screen (AID 687035; in the data active means inhibition above about 37%). The conditions noted are these: Purified HCV NS3 helicase, Cy5-dT15 ssDNA binding fluorescence polarization; stronger effect = higher value; concentration not given here.
A short description of test [5]: compounds altering Cy5-DNA-NS3h complex signal – biochemical, LOPAC1280, artefact control for HCV NS3 helicase inhibitor project (AID 687037; call rule not given here). Particulars: Cy5-DNA-NS3h complex fluorescence interference counterscreen. (Counterscreens check selectivity or assay interference.)
Test [6] can be described thus: chitosan synthesis blockers in C. neoformans – flow cytometry, Cibacron Brilliant Red staining (AID 1347148; call rule not given here;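 further: compound exposure lasted three days at 37 degrees C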). The conditions noted are these: Cryptococcus neoformans chitosan, stronger effect = lower value; at 10 µM unless noted.
A short description of test [7]: blockers of cellular phospholipid synthesis – cell-based, LOPAC library, screen 4, primary screen (AID 1347384; call rule not given here). Particulars: animal cells, phospholipid biosynthesis inhibition screen; at 10 µM.
Test [8] is described as follows: galactose survival enhancers in mitochondrial complex I cybrids – cell-based, galactose medium, ATP luminescence, primary screen (AID 1645843;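 active means z-score of at least 1.8 in each of two replicates, scored against plate mean and spread of sample wells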;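 further: positive z means more ATP and so rescue of galactose-driven cybrid death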). The conditions noted are these: complex I mutant cybrid cells, 72 h, stronger effect = higher value.
A short description of test [9]: P. berghei load reduction in hepatocytes – cell-based, HepG2, luciferase luminescence, HepG2 viability, primary screen (AID 624349; in the data active means parasite load remaining mostly below about 12%, no sharp cut-off; inactive means mostly above about 10%;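 further: 100% = mean of DMSO negative control wells on the same plate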). The conditions noted are these: P. berghei liver stage in HepG2, luciferase luminescence, concentration not given here; parasite load remaining: stronger effect = lower value; viability: measured here: HepG2 viability without parasites.
Test [10] is described as follows: MELAS cybrid and Rieske KO viability enhancers – cell-based, MELAS cybrids, Rieske KO mouse fibroblasts, CellTiter-Glo, primary screen (AID 1508586;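 active means mean z-score across replicates of 1.96 or higher in either the MELAS or the Rieske mutant cell line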;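 further: z relative to plate mean and SD of compound and empty wells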). Particulars: low glucose. A general note: Cellular ATP, detected with luciferase, serves as a proxy for viable cell number.
The mark [11] stands for this setting: stronger effect = lower value, cell number ratio, induced over uninduced.
Where [12] appears, read: measured here: relative caspase fold change +Dox/-Dox.
[13] abbreviates: measured here: total cells with miR-34 induction, stronger effect = lower value.
Where [14] appears, read: measured here: total cells without miR-34 induction.

Where “and” joins values, the source holds several entries; their conditions need not be identical. Equal values may be shown once. Calls of active or inactive are those of the source.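 How the source made its calls, unless noted: active means compounds whose cell count with miR-34 switched on is under 0.7 times the count with it off; inactive means the rest.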

As a reminder, the inhibition is the change of the read-out against control, counted positive when it falls. One may read the viability as a read-out of living cells in per cent, often relative to untreated cells.

Consider `CCCCC[C@H](O)/C=C/[C@@H]1[C@H]2C/C=C\CCCC(=O)O[C@H]2C[C@H]1O`, for which the fold change in [1] (setting [11]) was 0.977 (inactive); in [1] (setting [12]) it was 1.29. Further, the cell count in test [1] (setting [13]) was 5860; in test [1] (setting [14]), 5990.

`CCCC[C@H](C)C[C@H](O)/C=C/[C@@H]1[C@@H](CCCCCCC(=O)O)[C@@H](O)C[C@H]1O`: the fold change in test [1] (setting [11]) is 0.931 (inactive); in test [1] (setting [12]) it was 1.78. The cell count in test [1] (setting [13]) was 5490; in test [1] (setting [14]) it was 5900.

Regarding `CC(=O)c1ncc([C@@H](O)[C@H](O)[C@H](O)CO)[nH]1`, the figures for the fold change in [1] (setting [11]) and in test [1] (setting [12]) were 0.931 (inactive) and 2.05, respectively. In addition, the cell count was found to be 5900 in test [1] (setting [13]) and 6330 in test [1] (setting [14]).

Take `CCCCC[C@H](O)/C=C/[C@H]1C(=O)C[C@H](O)[C@@H]1C/C=C/CCCC(=O)O`: the fold change was 0.96 (inactive) in test [1] (setting [11]) and 1.11 in test [1] (setting [12]). For the same compound, the cell count in test [1] (setting [13]) was 5890; in test [1] (setting [14]) it was 6130.

As to `O=C1C[C@@H]2[C@@H](CC[C@@H](O)CCc3ccccc3)[C@H](O)C[C@@H]2O1`, the fold change was 1.01 (inactive) in test [1] (setting [11]) and 0.657 in [1] (setting [12]). Further, the cell count in test [1] (setting [13]) came out at 6130; in test [1] (setting [14]), 6050.

Take `OCCC/C=C/c1ccccc1`: the fold change in test [1] (setting [11]) was 0.953 (inactive); in [1] (setting [12]), 1.17. Besides, the results for the cell count in test [1] (setting [13]) and in [1] (setting [14]) were 5920 and 6210, respectively.

For `CCCCC1C(=O)CC[C@H]2[C@@H]1CC(=O)[C@@H]2C/C=C\CCCC(=O)O` (stereo partly specified), the fold change was 1.07 (inactive) in test [1] (setting [11]) and 1.48 in test [1] (setting [12]). The results for the cell count in [1] (setting [13]) and in [1] (setting [14]) were 5940 and 5580, respectively.

Regarding `CC(C)(O)c1ccccc1CC[C@H](SCC1(CC(=O)O)CC1)c1cccc(/C=C/c2ccc3ccc(Cl)cc3n2)c1`, the values for the fold change in test [1] (setting [11]) and in test [1] (setting [12]) were 1.04 (inactive) and 0.195, respectively. The cell count is 5500 in [1] (setting [13]) and 5280 in test [1] (setting [14]).

With `CCCCC/C=C\C/C=C\C/C=C\C/C=C\CCCC(=O)C(F)(F)F`, the results for the fold change in test [1] (setting [11]) and in [1] (setting [12]) were 0.997 (inactive) and 0.841, respectively. In addition, the cell count in test [1] (setting [13]) was 5370; in [1] (setting [14]), 5390.

On to `CCNC1=N[C@@H]2[C@@H](O)[C@H](O)[C@@H](CO)O[C@@H]2S1`, for which the fold change in test [1] (setting [11]) was 0.906 (inactive); in test [1] (setting [12]), 1.7. Besides, the figures for the cell count in [1] (setting [13]) and in [1] (setting [14]) were 6020 and 6640, respectively.

On to `C[Se]CC[C@H](N)C(=O)O`, for which the values for the fold change in test [1] (setting [11]) and in test [1] (setting [12]) were 0.969 (inactive) and 0.907, respectively. In addition, the cell count in test [1] (setting [13]) was 8780; in [1] (setting [14]), 9060.

With `COc1ccc2c(c1)c(CC(=O)Nc1cccnc1)c(C)n2C(=O)c1ccc(Cl)cc1`, the fold change in test [1] (setting [11]) was 0.996 (inactive); in [1] (setting [12]) it was 0.947. The cell count in [1] (setting [13]) was 5760; in [1] (setting [14]), 5780.

On to `C=C1C[C@@H](O)[C@H](/C=C/[C@@H](O)C(C)(C)CCCC)[C@H]1C/C=C\CCCC(=O)O`, for which the fold change in test [1] (setting [11]) is 0.979 (inactive) and 0.901 (inactive); in test [1] (setting [12]) it was 1.17 and 1.12. Further, the cell count is 6150 and 5990 in test [1] (setting [13]); 6290 and 6650 in test [1] (setting [14]).

As to `CCCCC(C)(C)[C@H](O)/C=C/[C@H]1C(=O)C[C@H](O)[C@@H]1C/C=C\CCCC(=O)O`, the fold change in test [1] (setting [11]) was 1.04 (inactive); in test [1] (setting [12]), 0.943. The results for the cell count in test [1] (setting [13]) and in test [1] (setting [14]) were 5440 and 5250, respectively.

`CCCCCC/C=C\CCCC(=O)CC(=O)N[C@H]1CCOC1=O`: the fold change in test [1] (setting [11]) was 1.06 (inactive); in test [1] (setting [12]), 1.36. Also, the cell count came out at 6290 in [1] (setting [13]) and 5940 in test [1] (setting [14]).

As for `CCCCC[C@H](O)/C=C/[C@H]1CC[C@@H](O)[C@@H]1CCCCCCC(=O)O`, the figures for the fold change in [1] (setting [11]) and in [1] (setting [12]) were 0.884 (inactive) and 1.26, respectively. In addition, the results for the cell count in [1] (setting [13]) and in [1] (setting [14]) were 6100 and 6900, respectively.

Take `COC1=C2C[C@@H](C)C[C@H](OC)[C@H](O)[C@@H](C)/C=C(\C)[C@H](OC(N)=O)[C@@H](OC)/C=C\C=C(/C)C(=O)NC(=CC1=O)C2=O`: the fold change in [1] (setting [11]) is 0.898 (inactive); in test [1] (setting [12]), 1.11. In addition, the cell count turned out to be 1320 in test [1] (setting [13]) and 1470 in test [1] (setting [14]).

In the case of `CCCCC[C@@H](O)/C=C/[C@H]1C=CC(=O)[C@@H]1CCCCCCC(=O)O`, the fold change in test [1] (setting [11]) was 0.9 (inactive); in [1] (setting [12]), 0.638. In addition, the cell count in test [1] (setting [13]) was 4870; in [1] (setting [14]) it was 5400.

Turning to `CCCCC[C@@](C)(O)/C=C/[C@H]1C=CC(=O)[C@@H]1C/C=C\CCCC(=O)O`, the fold change in [1] (setting [11]) was 0.996 (inactive); in test [1] (setting [12]), 1.14. In addition, the figures for the cell count in test [1] (setting [13]) and in [1] (setting [14]) were 5680 and 5710, respectively.

As to `C[n+]1ccc(/C=C/c2c[nH]c3ccccc23)cc1`, the fold change in test [1] (setting [11]) was 1.05 (inactive); in test [1] (setting [12]) it was 1.99. For the same compound, the cell count in [1] (setting [13]) came out at 1600; in [1] (setting [14]) it was 1530.

Take `CCCCCCCCCCC/C=C\C(C)(C)/C=C\CCCC(=O)O`: the period change in test [2] is -0.11 h (inactive). The survival in test [3] is 88.8 (inactive). Further, the inhibition in test [4] is 0% (inactive). Besides, in test [5], the fluorescence ratio (interference) is 0.9 (inactive). Also, the fold change in test [1] (setting [11]) was 0.986 (inactive) and 1.01 (inactive); in test [1] (setting [12]) it was 1.15 and 1.25. Further, the cell count was 9810 and 5810 in [1] (setting [13]); 9950 and 5750 in [1] (setting [14]). Moreover, the fold fluorescence in test [6] is 5.21 (inactive). The outcome in test [7] was inactive. The z-score in test [8] was 0.145 (inactive).

As for `CC[N+](C)(CC)CCC[n+]1c(-c2ccccc2)c2cc(N)ccc2c2ccc(N)cc21`, the survival in test [3] is 5.17 (inactive). The parasite load remaining in test [9] was 62.2% (inactive). For the same compound, the viability in test [9] turned out to be 92.5%. The fold change in [1] (setting [11]) is 0.82 (inactive) and 0.917 (inactive); in test [1] (setting [12]), 1.46 and 1.13. The cell count in [1] (setting [13]) is 7160 and 5250; in test [1] (setting [14]) it was 8730 and 5720. In addition, in [6], the fold fluorescence is 8.39 [at 120.6 µM] (inactive). For the same compound, the z-score was -0.661 (inactive) in test [10] (MELAS cybrid survival, CellTiter-Glo 48 h, stronger effect = higher value) and 1.71 in test [10] (Rieske KO mouse fibroblast survival, CellTiter-Glo 72 h).

Take `CC(C)(C)c1cc(/C=C(\C#N)C(N)=S)cc(C(C)(C)C)c1O`: the period change in test [2] is 0.535 h (inactive). The survival in test [3] is 106 (inactive). Also, in test [4], the inhibition was 5% (inactive). The fluorescence ratio (interference) in test [5] was 1 (inactive). For the same compound, the fold change was 1.09 (inactive) and 1.17 (inactive) in test [1] (setting [11]); 1.31 and 0.937 in test [1] (setting [12]). Moreover, the cell count in [1] (setting [13]) is 4070 and 1820; in test [1] (setting [14]), 3720 and 1560. For the same compound, the fold fluorescence in test [6] was 11.2 [at 158 µM] (inactive). Further, in [7], the compound was classed as active. Besides, the z-score in test [8] is -1.35 (inactive).

On to `CCCc1oc(CCC(=O)O)c(C(=O)O)c1C`, for which the fold change in test [1] (setting [11]) was 0.885 (inactive); in [1] (setting [12]), 0.896. Also, the cell count in test [1] (setting [13]) stood at 5170; in test [1] (setting [14]), 5840.

Turning to `NC(=S)NCCC[C@H](N)C(=O)O`, the fold change was 0.92 (inactive) and 1.03 (inactive) in test [1] (setting [11]); 1.34 and 0.799 in [1] (setting [12]). Besides, the cell count in test [1] (setting [13]) was 5590 and 6220; in [1] (setting [14]), 6080 and 6060. In test [6], the fold fluorescence is 2.92 [at 261.4 µM] (inactive).

For the compound `C[C@@]1(C2CCCC2)Cc2cc(OCC(=O)O)c(Cl)c(Cl)c2C1=O`, the period change in [2] was 0.04 h (inactive). Also, the inhibition in test [4] was -6% (inactive). Besides, the fluorescence ratio (interference) in [5] was 1 (inactive). Also, the fold change in test [1] (setting [11]) was 1.13 (inactive) and 0.909 (inactive); in test [1] (setting [12]) it was 0.91 and 1.29. In addition, the cell count in test [1] (setting [13]) was 11200 and 5500; in [1] (setting [14]) it was 9900 and 6050. For the same compound, the fold fluorescence in [6] is 4.41 [at 140 µM] (inactive). The result in test [7] was inactive. In addition, the z-score in [8] was 0.845 (inactive).
